Source: PubChem BioAssay (EPA / NIEHS)
Inconclusive results are not listed. More than one record can exist for a structure, and the calls need not agree. The source made the active and inactive calls. The calls were made as follows: active = hit-call score of the fitted dose curve at least 0.9, where 1 is the maximum; inconclusive = response in the unintended direction; inactive = score below 0.9.

These molecules were tested against Peroxisome proliferator-activated receptor gamma (Homo sapiens) (UniProt P37231) (assay: OT_PPARg_PPARgSRC1_0480: Odyssey Thera (OT) 8-hour Protein-Complementation Assay for Peroxisome Proliferator-activated Receptor Gamma / SRC-1 Co-activator (AID 2283387);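 also: nuclear to cytoplasmic split Venus YFP fluorescence ratio reporting PPARg SRC-1 interaction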).
Chain of Peroxisome proliferator-activated receptor gamma (Homo sapiens) (P37231 whole entry, looked up, the tested form may be a part): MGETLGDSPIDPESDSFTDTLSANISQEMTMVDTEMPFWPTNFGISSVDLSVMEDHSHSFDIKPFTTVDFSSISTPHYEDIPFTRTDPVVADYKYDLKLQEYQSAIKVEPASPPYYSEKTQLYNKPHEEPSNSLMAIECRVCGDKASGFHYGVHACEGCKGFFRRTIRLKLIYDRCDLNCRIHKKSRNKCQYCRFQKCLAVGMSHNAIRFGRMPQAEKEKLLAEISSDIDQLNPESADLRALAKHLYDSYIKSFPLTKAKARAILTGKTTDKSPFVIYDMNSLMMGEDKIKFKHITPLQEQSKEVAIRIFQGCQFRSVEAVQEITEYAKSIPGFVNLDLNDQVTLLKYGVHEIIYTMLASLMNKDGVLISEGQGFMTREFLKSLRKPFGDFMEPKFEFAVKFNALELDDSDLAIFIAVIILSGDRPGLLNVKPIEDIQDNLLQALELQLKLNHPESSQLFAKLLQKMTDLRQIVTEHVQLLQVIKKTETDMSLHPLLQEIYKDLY
How it was run: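 Protein-fragment complementation in HEK293T: Venus YFP halves (residues 1-158, 159-239, mutated to IFP1/IFP2) fused to PPARg/SRC-1. 8 h exposure; N/C ratio at 488 nm; DMSO negative control.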
For `COCc1nnc(-c2ccc[n+]([O-])c2)n1-c1c(Cl)c(Cl)cc2[nH]c(=O)c(=O)[nH]c12`, the outcome was “inactive”.
In the case of `O=C(O)[C@H](O)[C@@H](O)C(=O)O`, the outcome is reported as “inactive”.
`CCCCCCCCCCCCCCO` was tested, and the outcome was “inactive”.
In the case of `NC(=O)NN=Cc1ccc([N+](=O)[O-])o1`, the outcome is reported as “inactive”.
For `CCCCCOC(C)=O`, the outcome was “inactive”.
For `O=c1[nH]cnc2c1ncn2[C@H]1CC[C@@H](CO)O1`, the outcome was “inactive”.
`OCC(CO)(CO)CO` was tested, and the outcome was “inactive”.
For `C[C@@H](Oc1ccc(CNC(=O)c2cccnc2Oc2ccc3c(c2)OCO3)c(F)c1)C(=O)O`, the outcome was “inactive”.
For `NC(N)=O`, the outcome was “inactive”.
For `c1ccc2ncccc2c1`, the outcome was “inactive”.
For `CC(C)CC(C)O` (centres undefined), the outcome was “inactive”.
`OC(Cn1cncn1)(Cn1cncn1)c1ccc(F)cc1F` was tested, and the outcome was “inactive”.
`CC(=O)c1ccccc1` was tested, and the outcome was “inactive”.
For `O=C(O)CO`, the outcome was “inactive”.
With `O=C(O)c1cccc(C(=O)O)c1` the outcome was “inactive”.
With `Cc1ncc([C@@H](CCCCCCc2ccc3c(n2)NCCC3)CC(=O)O)cn1` the AC50 was 12.4 µM (active) and the outcome was “inactive”.
`C=CN1CCCC1=O` was tested, and the outcome was “inactive”.
With `CCCCOC(=O)c1ccccc1` the outcome was “inactive”.
For `CC1(C)C(=O)N(Cl)C(=O)N1Cl`, the outcome was “inactive”.
`CCCCCCOC(=O)CC(CC(=O)OCCCCCC)(OC(=O)CCC)C(=O)OCCCCCC` was tested, and the outcome was “inactive”.
In the case of `CCCCCCCC1CCC(=O)O1` (centres undefined), the outcome is reported as “inactive”.
In the case of `Cn1c(=O)c2[nH]cnc2n(C)c1=O`, the outcome is reported as “inactive”.
For `OC[C@H]1O[C@@](CO)(O[C@H]2O[C@H](CO)[C@@H](O)[C@H](O)[C@H]2O)[C@@H](O)[C@@H]1O`, the outcome was “inactive”.
In the case of `CCCc1ccccc1`, the outcome is reported as “inactive”.
With `NNC(=O)c1ccncc1` the outcome was “inactive”.
`O=S1(=O)CCCO1` was tested, and the outcome was “inactive”.
With `NC(=O)N(O)[C@@H]1COc2cc(OCc3ccccc3)ccc21` the outcome was “inactive”.
With `O=C1CN(N=Cc2ccc([N+](=O)[O-])o2)C(=O)N1` the outcome was “inactive”.
In the case of `O=C(O)c1ccc2c(c1)nc(C(=O)NC1CCN(C3CC3)CC1)n2Cc1cc(-c2ccc(Cl)s2)on1`, the outcome is reported as “inactive”.
With `CCOc1ccc2[nH]cc(C(=O)NCc3ccccc3)c(=O)c2n1` the outcome was “inactive”.
For `CCCCCCCC/C=C\CCCCCCCC(=O)OC[C@@H](O)[C@H]1OC[C@H](O)[C@H]1O`, the outcome was “inactive”.
In the case of `Cn1cc[nH]c1=S`, the outcome is reported as “inactive”.
In the case of `CCCCN1C(=O)[C@@H]([C@H](O)C2CCCCC2)NC(=O)C12CCN(Cc1ccc(Oc3ccc(C(=O)O)cc3)cc1)CC2`, the outcome is reported as “inactive”.
